# Experiment: basal RPMI8226 viability, no added stimulus, profiling panel, cell-based, calcein-AM fluorescence, 48 h, PK04 Diversity Set (AID 1166);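 note: cells grown under basal conditions without added stimulus; test concentration not given here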
# Details: RPMI8226 myeloma viability, higher = more signal
row,SMILES,z-score
1,C=C(COC)/C(=C/C[C@@H](OC(C)=O)c1ccccc1OCCO)c1cnc2ccccc2c1,-1.14
2,CN(C)CCCNC(=O)[C@@]1(C)c2ccccc2C(=O)N(Cc2ccc(OC(F)(F)F)cc2)[C@H]1c1ccc(CO)cc1,0.513
3,C=CC[C@]1(C(=O)NCC(O)CO)COC(c2ccc(OCCCO)cc2)=N1 (stereo partly specified),0.146
4,C=CCC(OC(C)=O)[C@@H]1[C@@H](N(Cc2cccc3ccccc23)C(=O)c2ccc(-c3ccccc3)cc2)c2cc(OCCCO)ccc2N1C(=O)Cc1ccc2ccccc2c1 (stereo partly specified),-0.729
5,CCCCCC1=C2CNC(CC(C)C)(C(=O)OC)C=C2C(C)C1=O (stereo unspecified),-1.12
6,CN1C(=O)[C@@H]2[C@@H](CC(COc3ccccc3)=C3[C@@H](CCc4ccccc4)OB(O)C[C@@H]32)C1=O,-0.802
7,COC(=O)[C@@]1(Cc2ccc(OC)cc2)[C@H]2c3cc(C(=O)N4CCCC4)n(Cc4ccc(C(F)(F)F)nc4)c3C[C@H]2CN1C(=O)c1ccccc1,-1.33
8,C=CCC(OC(C)=O)[C@@H]1[C@@H](N(Cc2cc3ccccc3o2)C(=O)Cc2ccc(OC)cc2)c2cc(OCCCO)ccc2N1C(=O)c1ccc2ccccc2n1 (stereo partly specified),-1.63
9,[N-]=[N+]=Nc1ccccc1[C@@H]1OC(c2ccc(OCCCO)cc2)=N[C@]1(Cc1ccccc1)C(=O)NCCN1CCOCC1,-4.18
10,COc1ccc(C(=O)Nc2cccc(CN3C(=O)[C@]4(O[C@H](CC(=O)N5Cc6ccccc6C[C@H]5CO)[C@@H]([Si](C)(C)c5ccc(OC)cc5)[C@@H]4C)c4ccccc43)c2)cc1,-2.56
11,C=CCN1C(=O)[C@@]2(O[C@@H](CCn3cc([C@H](O)c4ccccc4)nn3)[C@H]([Si](C)(C)c3ccc(OC)cc3)[C@H]2C)c2cc(N3C(=O)c4cccc5cccc3c45)ccc21,-4.04

# Reference: PubChem BioAssay
